Measured values published in PubChem BioAssay (EPA / NIEHS).
Results filed as inconclusive are left out. Active and inactive are the calls of the source. The calls were made as follows: active = hit-call score of the fitted dose curve at least 0.9, where 1 is the maximum; inconclusive = response in the unintended direction; inactive = score below 0.9.

biological target: Retinoic acid receptor RXR-alpha (Homo sapiens) (UniProt P19793); assay: ATG_RXRa_TRANS: Attagene TRANS-FACTORIAL HepG2 Assay for human Retinoid X Receptor alpha (RXRa) (AID 2283012)
Sequence (P19793 whole entry, looked up, the tested form may be a part): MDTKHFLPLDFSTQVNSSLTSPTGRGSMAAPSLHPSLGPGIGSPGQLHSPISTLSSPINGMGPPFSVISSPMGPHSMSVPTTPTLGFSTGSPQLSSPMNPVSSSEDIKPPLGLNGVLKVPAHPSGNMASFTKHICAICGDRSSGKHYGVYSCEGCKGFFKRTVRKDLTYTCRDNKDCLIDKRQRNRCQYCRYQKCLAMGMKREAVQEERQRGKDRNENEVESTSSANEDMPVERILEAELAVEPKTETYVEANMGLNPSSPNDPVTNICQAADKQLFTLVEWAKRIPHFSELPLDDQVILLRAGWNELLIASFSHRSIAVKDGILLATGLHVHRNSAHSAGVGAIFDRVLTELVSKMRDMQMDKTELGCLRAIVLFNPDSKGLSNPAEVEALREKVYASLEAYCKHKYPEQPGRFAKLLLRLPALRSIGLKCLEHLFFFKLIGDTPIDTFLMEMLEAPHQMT
How it was run: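 Transient transfection of human HepG2 with multiple GAL4-UAS reporter constructs; 24 h compound exposure; total RNA isolated, reverse-transcribed, PCR-amplified, 6-FAM labelled, HpaI-cut, resolved by capillary electrophoresis. Positive-direction fit versus DMSO.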

Row | Structure (SMILES) | outcome
1 | CC1(C)[C@H](C=C(Cl)Cl)[C@H]1C(=O)OCc1cccc(Oc2ccccc2)c1 | inactive
2 | c1ccc(Sc2ccccc2)cc1 | inactive
3 | CCCCCc1cccc(=O)o1 | inactive
4 | CC(C)(C)c1cccc(O)c1 | inactive
5 | C=CC(=O)OCCCCCC | inactive
6 | O=C(O)c1ccc(C(=O)O)c(C(=O)O)c1 | inactive
7 | Cc1ccncc1 | inactive
8 | [Cl][Dy]([Cl])[Cl] | inactive
9 | CCOC(=O)CC1(C)OCC(C)O1 (stereo not drawn) | inactive
10 | CCCCCCCC(=O)N(C)C | inactive

biological target: human Retinoid X Receptor beta (RXRb), RXRB (gene 6257) (UniProt P28702); assay: ATG_RXRb_TRANS: Attagene TRANS-FACTORIAL HepG2 Assay for human Retinoid X Receptor beta (RXRb) (AID 2283013)
Sequence (P28702 whole entry, looked up, the tested form may be a part): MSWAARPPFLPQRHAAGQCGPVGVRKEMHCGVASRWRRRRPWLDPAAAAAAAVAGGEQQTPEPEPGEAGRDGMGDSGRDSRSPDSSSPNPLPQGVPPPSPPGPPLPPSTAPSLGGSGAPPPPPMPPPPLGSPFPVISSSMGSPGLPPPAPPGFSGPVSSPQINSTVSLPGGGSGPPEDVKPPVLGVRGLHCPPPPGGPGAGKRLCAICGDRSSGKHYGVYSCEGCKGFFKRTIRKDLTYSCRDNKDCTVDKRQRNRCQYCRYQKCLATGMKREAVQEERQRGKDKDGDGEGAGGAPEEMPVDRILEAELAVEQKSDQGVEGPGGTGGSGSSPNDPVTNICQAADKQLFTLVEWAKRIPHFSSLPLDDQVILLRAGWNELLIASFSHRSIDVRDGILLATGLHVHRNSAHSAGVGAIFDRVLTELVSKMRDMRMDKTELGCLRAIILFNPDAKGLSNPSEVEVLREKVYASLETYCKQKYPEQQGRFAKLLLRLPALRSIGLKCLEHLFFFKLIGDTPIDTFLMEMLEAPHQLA
How it was run: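 Transfect HepG2 with GAL4-UAS multi-reporter constructs (chimeric NR-Gal4, TRANS format); dose compound 24 h; isolate RNA, RT-PCR, FAM primer extension, HpaI digest; quantify by capillary electrophoresis; positive direction vs DMSO.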

Row | Structure (SMILES) | outcome | AC50
11 | CCCCCCOc1ccc(O)cc1 | inactive | –
12 | CC1(C)[C@H](C=C(Cl)Cl)[C@H]1C(=O)OCc1cccc(Oc2ccccc2)c1 | inactive | –
13 | c1ccc(Sc2ccccc2)cc1 | – | 100 µM (active)
14 | CCCCCc1cccc(=O)o1 | inactive | –
15 | COc1ccc2[nH]cc(CCNC(C)=O)c2c1 | inactive | –
16 | CCCCCCCCCCO[C@@H]1O[C@H](CO)[C@@H](O)[C@H](O)[C@H]1O | inactive | –
17 | CC(C)(C)c1cccc(O)c1 | – | 66.4 µM (active)
18 | C=C/C(C)=C/C/C=C(\C)CCC=C(C)C | inactive | –
19 | CC(=O)CC(C)(C)C1CCCCC1 | inactive | –
20 | [Na+] | inactive | –
21 | C=CC(=O)OCC(CO)(COC(=O)C=C)COC(=O)C=C | inactive | –
22 | C=C(C)CCCC(C)CCO (stereo not drawn) | inactive | –
23 | CCCCCCCCCCCCN1CCOCC1 | – | 42.8 µM (active)
24 | O=C(O)c1ccc(C(=O)O)c(C(=O)O)c1 | inactive | –
25 | O=[N+]([O-])c1cc(N(CCO)CCO)ccc1NCCO | inactive | –
26 | [Cl][Dy]([Cl])[Cl] | inactive | –
27 | CC(=O)c1ccc(C)cc1 | inactive | –
28 | CCC(CC)CO | inactive | –
